Mdm2-MdmX inh – inhibitors of human Mdm2/MdmX interaction | SaOS-2 split-luciferase Mdm2/MdmX complementation, luminescence | inhibition, % at 8 µM | hit rate 3% among 330,000 | AID 485346;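 active = inhibition of at least 50% at 8 µM in the primary screen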
Target sequence (O15151 whole entry, looked up): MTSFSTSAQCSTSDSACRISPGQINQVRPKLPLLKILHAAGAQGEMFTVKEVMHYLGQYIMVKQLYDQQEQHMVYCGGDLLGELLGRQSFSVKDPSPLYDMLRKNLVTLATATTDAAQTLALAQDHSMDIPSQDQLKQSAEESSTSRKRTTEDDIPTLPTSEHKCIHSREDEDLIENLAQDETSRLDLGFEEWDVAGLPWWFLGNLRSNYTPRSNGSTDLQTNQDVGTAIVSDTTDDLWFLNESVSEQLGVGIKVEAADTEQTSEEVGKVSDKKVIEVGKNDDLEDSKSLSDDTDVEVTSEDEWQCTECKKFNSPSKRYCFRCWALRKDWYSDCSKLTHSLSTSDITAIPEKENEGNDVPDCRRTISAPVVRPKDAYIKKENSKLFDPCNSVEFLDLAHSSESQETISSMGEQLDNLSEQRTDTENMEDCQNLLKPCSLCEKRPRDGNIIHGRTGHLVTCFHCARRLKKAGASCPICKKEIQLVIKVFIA
Target sequence (Q00987 whole entry, looked up): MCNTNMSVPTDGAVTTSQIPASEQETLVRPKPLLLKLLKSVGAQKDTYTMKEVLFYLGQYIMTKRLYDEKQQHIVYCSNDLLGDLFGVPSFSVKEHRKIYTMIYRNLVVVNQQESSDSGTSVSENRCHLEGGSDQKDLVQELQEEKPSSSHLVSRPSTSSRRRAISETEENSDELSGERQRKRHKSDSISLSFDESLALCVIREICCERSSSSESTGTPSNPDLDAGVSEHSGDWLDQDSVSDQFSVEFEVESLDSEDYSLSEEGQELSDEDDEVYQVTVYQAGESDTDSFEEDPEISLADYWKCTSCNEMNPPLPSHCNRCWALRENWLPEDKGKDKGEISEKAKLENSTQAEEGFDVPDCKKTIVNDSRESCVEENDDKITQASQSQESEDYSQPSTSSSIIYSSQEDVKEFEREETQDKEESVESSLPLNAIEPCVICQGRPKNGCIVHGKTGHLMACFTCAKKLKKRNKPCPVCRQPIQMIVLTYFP
aSyn UTR inh – 5' untranslated region of α-synuclein, MLPCN primary screen; alpha-synuclein 5'UTR reporter, inhibitor activity; inhibition, % (tested at 7.5 µM); hit rate 0.82% among 300,000; AID 1813; in the data active = inhibition above about 60%;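 note: H4 neuroglioblastoma cells stably carrying SNCA 5'UTR luciferase fusion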
KLF5 inhibitor – inhibitors of KLF5 expression; DLD-1 KLF5 promoter-luciferase reporter, luminescence; inhibition, % at 5 µM; hit rate 0.23% among 290,000;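 active = inhibition above a per-plate limit of that plate's mean compound inhibition plus 3 SD, cut at about 60% in these data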;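 note: higher means less KLF5 promoter-driven luciferase light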
Gli-Sufu antag – antagonists of Gli-Sufu signaling | inhibition, % at 5 µM | hit rate 0.74% among 340,000 | Sufu-KO-LIGHT fibroblasts, Gli luciferase reporter luminescence;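 active = inhibition above about 55%, limit read from the data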
Jurkat NFkB inh – inhibitors of the PMA/ionomycin-induced NF-kB reporter in Jurkat cells; PMA/ionomycin-induced NF-kB luciferase reporter, luminescence; inhibition, % at 4 µM; hit rate 0.53% among 330,000; AID 435003; in the data active = inhibition above about 50%
697 NFkB inh – lowers PMA/ionomycin-induced NF-kB signal in 697 B cells; hit rate 0.33% among 330,000; inhibition, % at 4 µM; 697 B-cell NF-kB luciferase reporter, 16 h; AID 435022; in the data active = inhibition above about 35%
Jurkat NFkB conf – lowers PMA/ionomycin-induced NF-kB signal in Jurkat cells | shares compounds with Jurkat NFkB inh | Jurkat NF-kB luciferase, 16 h | inhibition, % at 4 µM | hit rate 27% among 2,700 | AID 435020;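 active = inhibition reaching about 45% at 4 µM in either replicate, limit read from the data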
Numbers stand for hits; 0 = inactive; - = not tested or not shown. In the library only some 4.1% were active in any assay of this set; here they are far more common.

SMILES	Mdm2-MdmX inh	aSyn UTR inh	KLF5 inhibitor	Gli-Sufu antag	Jurkat NFkB inh	697 NFkB inh	Jurkat NFkB conf
Cc1ccc(NC(=O)[C@H](Cc2ccccc2)NC(=O)[C@@H]2Cc3ccccc3CN2)c(C)c1	0	0	0	0	0	0	-
C[C@]12CC[C@@H]3c4cc(O)c(O)cc4CC[C@H]3[C@@H]1CC[C@@H]2O	0	0	0	0	52	0	0
Cc1cc(C)n(CCC(=O)Nc2ccc3c(c2)OCCO3)n1	0	0	0	0	0	0	-
CCCN1C(=O)c2ccccc2NC1c1ccc(OC)cc1OC (stereo not given)	0	0	0	0	0	0	-
O=C(Nc1ccn(CCCNCCCN2CCCC2=O)c(=O)n1)OCc1ccccc1	-	-	-	0	-	-	-
O=[N+]([O-])c1cccc(-c2nc(NCc3ccccc3)c3ccccc3n2)c1	0	0	0	0	0	0	-
CC(C)(C)c1cc(C(=O)Nc2cccnc2)cc(C(=O)Nc2cccnc2)c1	0	0	0	0	0	0	-
CCn1c(SCC(=O)N2c3ccccc3CCc3ccccc32)nc2c1c(=O)n(C)c(=O)n2C	0	0	0	0	0	0	-
O=Cc1ccc(OCc2nnsc2Cl)cc1	0	0	0	0	0	0	-
Cc1ccn2cc(-c3cccc([N+](=O)[O-])c3)nc2c1	0	-	0	0	0	0	0
Cc1ccc(/C=N\NC(=O)COc2ccc(C)cc2[N+](=O)[O-])cc1	0	0	0	0	0	0	-
Cn1c(/C=N/Nc2nc3ccccc3[nH]2)nc2ccccc21	0	0	0	0	0	0	0
COc1ccc(Nc2nc3cc(C)ccc3cc2C#N)c(OC)c1	0	0	0	0	65	0	0
Cc1ccc(CN=C2Nc3ccccc3CS2)cc1	0	0	0	0	0	0	0
O=C1CC2c3ccccc3C1C1C(=O)N(Cc3ccccc3)C(=O)C21 (stereo not given)	0	0	0	0	0	0	-
O=[N+]([O-])c1ccc(N2CCN(c3cccc(Cl)c3)CC2)cn1	0	0	0	0	53	0	0
CCN(CC(=O)Nc1c(F)cccc1F)C(=O)c1ccc(N2CCCCC2)c([N+](=O)[O-])c1	0	0	0	0	0	0	-
Cc1nc(CSc2nc3[nH]ncc3c(=O)n2-c2ccccc2)cs1	0	0	0	0	0	0	-
O=C(NC1C=CS(=O)(=O)C1)c1sc2ccccc2c1Cl (stereo not given)	0	0	0	0	56	0	0
Cc1nn(CC(=O)NC2(C)CCS(=O)(=O)C2)c(C)c1S(=O)(=O)N(C)C (stereo not given)	0	-	-	0	57	0	0
COc1cc(OC)cc(C(=O)O/N=C(\N)c2ccncc2)c1	0	0	0	0	0	0	-
Cc1ccc2c(cnn2C(=O)CCC(=O)NC2CCCCC2)c1	0	0	0	0	0	0	-
CC(NC(=O)[C@H](Cc1c[nH]c2ccccc12)NC(=O)[C@@H]1Cc2ccccc2CN1)c1ccccc1 (stereo not given in full)	0	0	0	0	0	0	-
Cc1ccc2nc(-c3ccc(NC(=O)Cc4cccs4)cc3)[nH]c2c1	0	0	0	0	0	0	0
CN1CCN(c2ccc(-c3cccc(NC(=O)COc4ccccc4)c3)nn2)CC1	0	0	-	0	0	0	0
SMILES	Mdm2-MdmX inh	aSyn UTR inh	KLF5 inhibitor	Gli-Sufu antag	Jurkat NFkB inh	697 NFkB inh	Jurkat NFkB conf
O=C(CNC(=O)C1CCCCC1)NCc1ccco1	0	0	0	0	0	0	-
C=CCSc1nc(N)c(C#N)c(-c2ccc(C)cc2)c1C#N	0	0	0	0	0	0	-
CCN(CC)c1ccc(N=Nc2nn(C)c(C)c2[N+](=O)[O-])cc1	0	0	0	0	0	0	0
CC(C)c1ccccc1NC(=O)C1CC(=O)N(C2CCCC2)C1 (stereo not given)	0	0	0	0	0	0	-
O=c1c2c(-c3ccccc3)csc2ncn1/N=C/c1cccc([N+](=O)[O-])c1O	0	0	0	0	0	0	-
CC(C)C1COC(c2cccc3ccccc23)=N1 (stereo not given)	0	0	0	0	0	0	0
CCc1cccc(C)c1NC(=O)CCN1C(=O)NC(C)(C)C1=O	0	-	-	0	0	0	-
O=C(NCc1ccco1)c1ccc(COc2ccccc2[N+](=O)[O-])o1	0	0	0	0	0	0	-
CCOC(=O)N/N=C/c1c(C)nn(-c2cccc(C(F)(F)F)c2)c1Cl	0	0	0	0	51	0	0
CC1=CC(C)(C)Nc2ccc(OC(=O)CN3C(=O)c4cccc5cccc(c45)C3=O)cc21	-	0	0	0	-	-	-
O=C(COC(=O)c1ccc[nH]c1=O)NC1CCCc2ccccc21 (stereo not given)	0	0	0	0	0	0	-
O=C(NCc1ccccc1F)C1CCCN(S(=O)(=O)N2CCOCC2)C1 (stereo not given)	0	0	0	0	0	0	-
Cc1cc(C)cc(NC(=O)[C@H](NC(=O)[C@@H]2Cc3ccccc3CN2)c2ccccc2)c1	0	0	0	0	0	0	-
CCNC(=S)NNC(=O)c1cc(Br)cs1	0	0	0	0	0	0	-
Cc1ccc(C(=O)CCNc2ccc(F)c(Cl)c2)o1	0	0	0	0	73	0	0
CSc1ccc(CN2CCN(Cc3ccc([N+](=O)[O-])cc3)CC2)cc1	0	0	0	0	55	0	0
CN(C)C(=O)c1ccc(NC(=O)c2cccc(S(=O)(=O)N3CCCc4ccccc43)c2)cc1	0	0	-	0	0	0	-
COc1ccc(-c2cc(-c3cc(C)ccc3O)[nH]n2)cc1	0	0	0	0	77	0	0
CSc1ccccc1C(=O)N1CCC2(CC1)CC(=O)c1ccccc1O2	0	0	-	0	0	0	-
O=S(=O)(NCC(c1ccc2c(c1)OCO2)N1CCOCC1)c1ccccc1 (stereo not given)	0	0	-	0	0	0	-
Oc1ccccc1-c1cc(-c2cccc(F)c2)n[nH]1	0	0	0	0	0	0	0
CC(=O)Nc1ccc2nc(C3CC3)n(Cc3ccc(Cl)cc3)c(=O)c2c1	0	0	0	0	0	0	-
CC(=O)c1cc2c(cc1NC(=O)Cn1nc(-c3ccc(C)cc3)ccc1=O)OCO2	0	0	0	0	53	0	0
CC1(C)Cc2nc3sc4c(=O)n(CC(=O)NCc5ccccc5)cnc4c3cc2CO1	0	0	0	0	61	0	0
O=C(Nc1ccccc1)c1cn(CCBr)cn1	0	0	-	0	0	0	-
SMILES	Mdm2-MdmX inh	aSyn UTR inh	KLF5 inhibitor	Gli-Sufu antag	Jurkat NFkB inh	697 NFkB inh	Jurkat NFkB conf
O=C(CC1C[C@H](C(=O)N2CCOCC2)[C@@]2(CCC3CCCC3)c3[nH]c4ccccc4c3CCN2C1=O)NCc1cccc(C(F)(F)F)c1 (stereo not given in full)	-	-	-	0	-	-	-
CC1(C)CSC(=NCc2ccccc2)N1C(=O)c1cccc([N+](=O)[O-])c1	0	0	0	0	0	0	-
Cc1cnc(NCCc2ccccc2)s1	0	0	0	0	0	0	-
Cc1c(C(C)(C)C)sc(=NC(=O)c2ccccc2O)n1C	0	0	0	0	0	0	0
CSc1nnc(Nc2ccccc2C)s1	0	0	0	0	0	0	-
c1ccc(Cc2noc(CN3CCN(CCOc4ccccc4)CC3)n2)cc1	0	0	0	0	0	0	-
CCCc1cc(-c2ccc3c(c2)COc2c4ccccc4nn2-3)on1	0	0	-	0	0	0	0
CCn1c(=O)cc(OCC(=O)NCCCN2CCC(C)CC2)c2ccccc21	0	0	0	0	0	0	-
Cc1nc(N2CCc3ccccc3C2)[nH]c(=O)c1Cc1ccccc1	0	0	0	0	0	0	-
